A short description of assay [1]: blockers of polyQ-driven CASP3 activation – cell-based (AID 1583). The following applies: polyglutamine-induced caspase-3 activation, cell assay; stronger effect = higher value;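 tested at 10 µM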.
A short description of assay [2]: yeast 75Q aggregation reduction – 75Q-TubU reporter (AID 1593). The conditions noted are these: Yeast 75Q polyglutamine aggregation reporter.
Assay [3] in a line: restoration of touch response, mutant HTT neurons – whole organism, C. elegans mechanosensory neurons, N-terminal huntingtin (AID 1599). The following applies: C. elegans polyQ-huntingtin mechanosensory neurons, stronger effect = higher value.
A short description of assay [4]: blockers of cytochrome c efflux from mitochondria – biochemical, purified mitochondria (AID 1603).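 Further: mouse liver mitochondria challenged with calcium chloride; signal normalized to the plate average as 100%.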 The conditions noted are these: stronger effect = lower value.
Assay [5] can be described thus: polyglutamine aggregate formation blockers (AID 1604). The conditions noted are these: polyglutamine-induced protein aggregation inhibition assay; stronger effect = higher value; tested at 2.5 µM.
A short description of assay [6]: glutamate transport activators, MN-1 cells, MN-1 cell line (AID 1612).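 Further: tested at 1 µM final; 0% = mean of DMSO vehicle wells on each plate; positive means more glutamate uptake than control and negative means less.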 The following applies: MN-1 motor neuron cells, stronger effect = higher value.
Assay [7] is described as follows: GFP-Q80 aggregate reduction, neuronal-like cells, cell-based, NGF-treated PC12, GFPQ80 (AID 1614).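 Further: lower means fewer inclusions and 0 means no inclusions at all.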 The following applies: PC12 NGF-treated GFP-polyQ80 inclusion reduction.
Assay [8] can be described thus: 75Q-TubH aggregate inhibition, S. cerevisiae, yeast (AID 1616). The following applies: S. cerevisiae 75Q-TubH polyglutamine aggregation suppression; stronger effect = higher value.
Assay [9] is described as follows: compounds altering circadian rhythm period length – cell-based, LOPAC library, luminescence reporter (AID 2774; call rule not given here;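 further: values are relative to mean of DMSO wells on each plate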). The conditions noted are these: circadian reporter cells, at 7 µM, actives lie on both sides.
The subject of assay [10] is Hepatitis C virus NS3 helicase. Kind of assay: blockers of NS3h binding to ssDNA – biochemical, fluorescence polarization, LOPAC1280 library, primary screen (AID 687035; in the data active means inhibition above about 37%). The following applies: Purified HCV NS3 helicase, Cy5-dT15 ssDNA binding fluorescence polarization; stronger effect = higher value; concentration not given here. A general note: Fluorescence polarisation rises when a labelled molecule tumbles more slowly, as on binding a larger partner.

The target in assay [11] is 6-phosphogluconate dehydrogenase, decarboxylating (Homo sapiens) (UniProt P52209). Briefly: inhibition of human phosphogluconate dehydrogenase – biochemical, recombinant enzyme, NADPH absorbance, primary screen (AID 1159550;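 active means at least 20% inhibition of 6-phosphogluconate dehydrogenase activity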). The following applies: recombinant 6PGD, NADPH absorbance 341 nm; at 10 µM; stronger effect = higher value.
6-phosphogluconate dehydrogenase, decarboxylating (Homo sapiens), sequence (P52209 whole entry, looked up): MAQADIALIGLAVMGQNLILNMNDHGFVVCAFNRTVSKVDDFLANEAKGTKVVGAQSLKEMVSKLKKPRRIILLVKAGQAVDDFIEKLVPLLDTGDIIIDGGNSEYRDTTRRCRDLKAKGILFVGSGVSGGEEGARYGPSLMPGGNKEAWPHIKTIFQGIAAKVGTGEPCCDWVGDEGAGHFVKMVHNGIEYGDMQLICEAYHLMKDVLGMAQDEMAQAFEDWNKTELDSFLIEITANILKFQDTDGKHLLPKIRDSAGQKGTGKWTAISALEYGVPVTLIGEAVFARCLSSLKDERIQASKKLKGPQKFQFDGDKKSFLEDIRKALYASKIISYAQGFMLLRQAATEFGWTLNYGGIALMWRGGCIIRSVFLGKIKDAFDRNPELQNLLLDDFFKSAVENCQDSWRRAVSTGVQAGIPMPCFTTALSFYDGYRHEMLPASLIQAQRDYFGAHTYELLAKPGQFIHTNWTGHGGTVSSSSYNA
Assay [12] is described as follows: EMT-state selective cytotoxicity in co-culture – imaging, PC-3E GFP, TEM4-18 mCherry, primary screen (AID 1345086;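 active means compounds killing one labelled cell type while sparing the other, by normalised counts and ratio limits, not self-fluorescent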;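 on all read-outs here: cells exposed to compound for 72 h before imaging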;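 on red/green cell ratio (normalised): normalised mesenchymal count divided by normalised epithelial count so high means epithelial killing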). The conditions noted are these: PC-3E GFP / TEM4-18 mCherry co-culture, imaging cell counts, at 1 µM; for red/green cell ratio (normalised): actives lie on both sides, counts scaled to control wells, 1 = unselective.
Assay [13] in a line: blockers of cellular phospholipid synthesis – cell-based, LOPAC library, screen 4, primary screen (AID 1347384; call rule not given here). The conditions noted are these: animal cells, phospholipid biosynthesis inhibition screen; at 10 µM.
A short description of assay [14]: MELAS cybrid and Rieske KO viability enhancers – cell-based, MELAS cybrids, Rieske KO mouse fibroblasts, CellTiter-Glo, primary screen (AID 1508586;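 active means mean z-score across replicates of 1.96 or higher in either the MELAS or the Rieske mutant cell line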;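 further: z relative to plate mean and SD of compound and empty wells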). The following applies: low glucose.
Assay [15] can be described thus: galactose survival enhancers in mitochondrial complex I cybrids – cell-based, galactose medium, ATP luminescence, primary screen (AID 1645843;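 active means z-score of at least 1.8 in each of two replicates, scored against plate mean and spread of sample wells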;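 further: positive z means more ATP and so rescue of galactose-driven cybrid death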). The following applies: complex I mutant cybrid cells, 72 h, stronger effect = higher value.
Assay [16] is described as follows: P. berghei load reduction in hepatocytes – cell-based, HepG2, luciferase luminescence, HepG2 viability, primary screen (AID 624349; in the data active means parasite load remaining mostly below about 12%, no sharp cut-off; inactive means mostly above about 10%;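 further: 100% = mean of DMSO negative control wells on the same plate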). The following applies: P. berghei liver stage in HepG2, luciferase luminescence, concentration not given here; parasite load remaining: stronger effect = lower value; viability: measured here: HepG2 viability without parasites.
The nature of assay [17]: viability loss with induced miR-34 in A549 – imaging, A549 dox-inducible miR-34, nuclei and caspase counts, primary screen (AID 1347080). The conditions noted are these: A549 miR-34 inducible, Hoechst nuclei count, 48 h.
Assay [18] concerns the target Mitogen-activated protein kinase 7 (Homo sapiens) (UniProt Q13164). Kind of assay: Gal4-ERK5 driven luciferase induction – cell-based, HTS, primary screen (AID 1508626;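 active means luciferase signal above three times the same-plate solvent-only control wells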;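 further: luciferase driven by Gal4-ERK5 fusion binding five Gal4 sites before minimal TATA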). The conditions noted are these: HeLa Gal4-ERK5 transactivation, 18 h, at 5 µM, stronger effect = higher value.
For assay [19], the target named is NAD(+) hydrolase SARM1 (Homo sapiens) (UniProt Q6SZW1). Kind of assay: blocking NAD cleavage by SARM1 SAM-TIR – cell lysate, NAD-Glo luminescence (AID 1508614;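 active means compound whose remaining NAD level is above about 45 nM, limit read from the data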). The following applies: SAM-TIR HEK293T lysate NADase, at 1 µM, stronger effect = higher value.
NAD(+) hydrolase SARM1 (Homo sapiens), sequence (Q6SZW1 whole entry, looked up): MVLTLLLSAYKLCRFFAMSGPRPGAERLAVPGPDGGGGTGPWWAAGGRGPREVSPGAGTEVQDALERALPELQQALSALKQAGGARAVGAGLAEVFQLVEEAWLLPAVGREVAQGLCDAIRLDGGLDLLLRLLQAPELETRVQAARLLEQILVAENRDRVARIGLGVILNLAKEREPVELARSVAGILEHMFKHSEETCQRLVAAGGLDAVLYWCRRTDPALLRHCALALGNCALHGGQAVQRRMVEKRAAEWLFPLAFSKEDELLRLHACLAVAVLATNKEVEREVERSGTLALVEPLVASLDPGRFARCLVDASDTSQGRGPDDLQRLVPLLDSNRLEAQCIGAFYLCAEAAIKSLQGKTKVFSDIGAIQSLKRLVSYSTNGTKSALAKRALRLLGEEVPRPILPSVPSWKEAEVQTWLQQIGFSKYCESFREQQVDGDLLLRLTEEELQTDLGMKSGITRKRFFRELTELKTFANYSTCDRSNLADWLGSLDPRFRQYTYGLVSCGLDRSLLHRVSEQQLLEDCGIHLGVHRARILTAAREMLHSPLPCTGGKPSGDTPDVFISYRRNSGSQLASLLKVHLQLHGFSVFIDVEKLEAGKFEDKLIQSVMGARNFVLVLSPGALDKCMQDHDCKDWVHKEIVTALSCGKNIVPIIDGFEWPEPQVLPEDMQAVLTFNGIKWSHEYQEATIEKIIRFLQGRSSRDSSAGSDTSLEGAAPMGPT
Setting [20] is: measured here: epithelial PC-3E GFP cell survival.
Where [21] appears, read: measured here: mesenchymal TEM4-18 mCherry cell survival.
The mark [22] stands for this setting: MELAS cybrid survival, CellTiter-Glo 48 h, stronger effect = higher value.
The mark [23] stands for this setting: Rieske KO mouse fibroblast survival, CellTiter-Glo 72 h.
Where [24] appears, read: stronger effect = lower value, cell number ratio, induced over uninduced.
Where [25] appears, read: measured here: relative caspase fold change +Dox/-Dox.
Where [26] appears, read: measured here: total cells with miR-34 induction, stronger effect = lower value.
Setting [27] is: measured here: total cells without miR-34 induction.

We go through five compounds from PubChem BioAssay.

Where “and” joins values, the source holds several entries; their conditions need not be identical. Identical values can stand only once. For part of these data: Potency and affinity values are given separately. The source holds several records for some structures; these can differ, active in one and inactive in another. Calls of active or inactive are those of the source.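 How the source made its calls, unless noted: active means compounds whose cell count with miR-34 switched on is under 0.7 times the count with it off; inactive means the rest.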

Mitogen-activated protein kinase 7 (Homo sapiens), sequence (Q13164 whole entry, looked up, the tested form may be a part): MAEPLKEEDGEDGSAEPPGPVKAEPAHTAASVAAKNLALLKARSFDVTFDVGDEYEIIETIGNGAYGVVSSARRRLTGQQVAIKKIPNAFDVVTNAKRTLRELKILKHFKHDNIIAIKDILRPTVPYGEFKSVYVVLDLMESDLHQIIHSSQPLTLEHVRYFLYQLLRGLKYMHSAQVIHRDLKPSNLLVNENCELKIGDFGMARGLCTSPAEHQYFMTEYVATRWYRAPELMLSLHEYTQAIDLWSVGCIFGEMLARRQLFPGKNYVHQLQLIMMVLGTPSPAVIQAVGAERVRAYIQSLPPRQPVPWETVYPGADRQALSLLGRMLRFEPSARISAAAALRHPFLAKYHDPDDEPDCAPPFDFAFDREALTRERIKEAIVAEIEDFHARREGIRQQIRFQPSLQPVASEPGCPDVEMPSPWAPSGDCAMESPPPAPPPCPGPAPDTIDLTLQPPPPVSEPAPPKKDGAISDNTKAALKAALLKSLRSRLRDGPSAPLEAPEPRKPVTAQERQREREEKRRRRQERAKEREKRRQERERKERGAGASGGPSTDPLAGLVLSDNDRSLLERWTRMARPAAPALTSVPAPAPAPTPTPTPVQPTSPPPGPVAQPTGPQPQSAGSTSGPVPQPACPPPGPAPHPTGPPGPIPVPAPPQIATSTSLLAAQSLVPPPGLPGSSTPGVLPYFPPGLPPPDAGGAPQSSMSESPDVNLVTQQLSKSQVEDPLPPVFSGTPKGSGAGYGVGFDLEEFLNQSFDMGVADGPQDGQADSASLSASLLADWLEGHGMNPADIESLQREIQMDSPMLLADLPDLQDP

What is called inhibition is the change of the read-out against control, counted positive when it falls. With `CN1C2CCC1CC(OC(=O)C(CO)c1ccccc1)C2` (stereo unspecified), the inhibition in assay [1] is -7.62%; in assay [10], 0% (inactive) and -1% (inactive); in assay [11], -2.64% (inactive). This compound registered a score in assay [2] of 1.48. The same compound yielded a rescue above control in assay [3] of -4.85. Moreover, in assay [4], the cytochrome c release ratio was determined as 1.14. For the same compound, the inhibition of aggregation in assay [5] came out at 83.1%. For the same compound, the glutamate uptake change in assay [6] was 7.04%. Also, the inclusion score in assay [7] is 2. For the same compound, the aggregation suppression score in [8] came to 1.57. The period change in assay [9] was 0.005 hour (inactive) and 0.075 hour (inactive). Moreover, the red/green cell ratio (normalised) in [12] was 1.05 (inactive). Also, the normalised cell number in assay [12] (setting [20]) is 0.95; in assay [12] (setting [21]), 1. Also, in [13], the outcome was inactive. Moreover, the z-score in assay [14] (setting [22]) was -0.14 (inactive); in [14] (setting [23]), -0.261; in assay [15] it was 0.025 (inactive) and 0.13 (inactive).
Broadly, the viability is a read-out of living cells in per cent, often relative to untreated cells. Turning to `O=c1cc(-c2ccccc2)oc2cc(O)cc(O)c12`, the inhibition is 16.7% in assay [1] and 13.6% (inactive) in assay [11]. The compound also displayed a score in assay [2] of -0.45. Also, the rescue above control in assay [3] was found to be 1.21. Also, in [4], the cytochrome c release ratio is 0.64. The compound also registered an inhibition of aggregation in assay [5] of 83.3%. The glutamate uptake change in assay [6] was -33.9%. In assay [8], the aggregation suppression score was 0.573. In addition, in assay [16], the parasite load remaining was 112% (inactive) and 75% (inactive). In addition, the viability in [16] was 98.1% and 69.3%. Also, the red/green cell ratio (normalised) in assay [12] is 0.89 (inactive). In addition, the normalised cell number in [12] (setting [20]) turned out to be 1.21; in assay [12] (setting [21]) it was 1.08. Moreover, the fold change in assay [17] (setting [24]) is 0.807 (inactive) and 0.948 (inactive); in [17] (setting [25]), 1.38 and 0.939. Further, the cell count is 5370 and 8220 in [17] (setting [26]); 6660 and 8680 in assay [17] (setting [27]). Moreover, the figures for the z-score in [14] (setting [22]) and in assay [14] (setting [23]) were -0.289 (inactive) and 0.583, respectively. In addition, the luciferase signal in [18] is 136 AU (inactive).
For `CCn1nc(C(=O)O)c(=O)c2cc3c(cc21)OCO3`, the inhibition was 20.5% in assay [1], -4% (inactive) in assay [10] and 6.67% (inactive) in assay [11]. Further, the score in assay [2] stood at 0.7. This compound showed a rescue above control in assay [3] of 3.16. The cytochrome c release ratio in assay [4] was 0.93. For the same compound, in assay [5], the inhibition of aggregation amounted to 18.2%. The glutamate uptake change in assay [6] is -5.25%. In addition, the inclusion score in assay [7] stood at 2. In addition, in [8], the aggregation suppression score was 0.697. The period change in [9] is 0.04 h (inactive). For the same compound, in assay [16], the parasite load remaining is 87.3% (inactive) and 66.8% (inactive). Moreover, the viability in assay [16] is 99.6% and 76.9% and 91.7%. In addition, the red/green cell ratio (normalised) in assay [12] is 1.25 (inactive). Also, the normalised cell number in assay [12] (setting [20]) turned out to be 1.11; in assay [12] (setting [21]), 1.38. For the same compound, the fold change in assay [17] (setting [24]) was 0.983 (inactive) and 0.931 (inactive) and 0.893 (inactive); in assay [17] (setting [25]), 1.81 and 0.999 and 1.16. Further, the cell count in [17] (setting [26]) is 10100 and 8650 and 10900; in assay [17] (setting [27]) it was 10300 and 9290 and 12200. Moreover, the outcome in assay [13] was inactive. In addition, the results for the z-score in assay [14] (setting [22]), in assay [14] (setting [23]) and in assay [15] were -0.474 (inactive), -0.663 and 0.215 (inactive), respectively. The remaining NAD in assay [19] was 10 nM (inactive). Besides, the luciferase signal in assay [18] is 32 AU (inactive).
Take `O=C(/C=C/c1ccc(O)c(O)c1)OCCc1ccccc1`: the period change in assay [9] is 0.335 h (inactive). Besides, the inhibition is -2% (inactive) in assay [10] and 14% (inactive) in [11]. Also, in [12], the red/green cell ratio (normalised) was 0.72 (inactive). Besides, the values for the normalised cell number in [12] (setting [20]) and in assay [12] (setting [21]) were 1.3 and 0.94, respectively. In [17] (setting [24]), the fold change was 1.03 (inactive) and 1.01 (inactive) and 1.12 (inactive). The compound was classed as inactive in assay [13]. Besides, the luciferase signal in assay [18] was 56 AU (inactive). Further, the z-score in assay [15] was -1.37 (inactive) and -0.615 (inactive).
On to `CC[C@H]1OC(=O)[C@H](C)[C@@H](O[C@H]2C[C@@](C)(OC)[C@@H](O)[C@H](C)O2)[C@H](C)[C@@H](O[C@@H]2O[C@H](C)C[C@H](N(C)C)[C@H]2O)[C@](C)(O)C[C@@H](C)C(=O)[C@H](C)[C@@H](O)[C@]1(C)O`, for which the inhibition in [1] is -6% and 7.62% and 29.3%; in assay [11], 2.57% (inactive) and -12% (inactive). For the same compound, the score in assay [2] is 1 and 1.46 and 0.46. Further, the rescue above control in [3] is 2.19 and 2 and 0.57. In [4], the cytochrome c release ratio was 1.13 and 0.65 and 0.96. Further, in [5], the inhibition of aggregation is 76.2% and 28.2% and 15.7%. In addition, the glutamate uptake change in assay [6] was -4.4% and 1.02% and 35.1%. In assay [7], this compound displayed an inclusion score of 2. In assay [8], the aggregation suppression score was 0.915 and 1.27 and 0.716. The parasite load remaining in [16] was 44.8% (inactive) and 99.9% (inactive) and 62.2% (inactive). For the same compound, in assay [16], the viability is 44.6% and 74.8% and 115%. Also, the red/green cell ratio (normalised) in assay [12] is 1.08 (inactive) and 0.76 (inactive). The normalised cell number in assay [12] (setting [20]) is 0.96 and 0.98; in [12] (setting [21]) it was 1.03 and 0.74. Further, the fold change was 0.923 (inactive) and 0.889 (inactive) and 0.914 (inactive) in assay [17] (setting [24]); 0.947 and 1.27 and 1.04 in assay [17] (setting [25]). Moreover, the cell count in assay [17] (setting [26]) was 7930 and 8750 and 10800; in assay [17] (setting [27]), 8590 and 9850 and 11800. Also, the values for the z-score in [14] (setting [22]) and in assay [14] (setting [23]) were -0.415 (inactive) and -0.471, respectively. Further, the remaining NAD in [19] is 85 nM (active) and 10 nM (inactive). The luciferase signal in [18] was 60 AU (inactive).
